Inconclusive results are not listed. Activity calls are given as the source filed them. Rule for the calls, unless noted: active = hit-call score of the fitted dose curve at least 0.9, where 1 is the maximum; inconclusive = response in the unintended direction; inactive = score below 0.9.
Tests used:
[1] = target: human Peroxisome Proliferator-activated Receptor alpha (PPARa), PPARA (gene 5465) (UniProt Q07869); assay: ATG_PPARa_TRANS: Attagene TRANS-FACTORIAL HepG2 Assay for human Peroxisome Proliferator-activated Receptor alpha (PPARa) (AID 2283001);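 for AC50: potency for gain of reporter signal over DMSO so agonist or activator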
Procedure, shortened: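 HepG2 cells transiently transfected with multiplexed GAL4-UAS reporter units and chimeric NR-Gal4 constructs were dosed for 24 h. Reporter mRNA was measured by RT-PCR with fluorescent labelling and capillary electrophoresis; gain of signal fitted against DMSO.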

[2] = target: human Peroxisome Proliferator-activated Receptor delta (PPARd), PPARD (gene 5467) (UniProt Q03181); assay: ATG_PPARd_TRANS: Attagene TRANS-FACTORIAL HepG2 Assay for human Peroxisome Proliferator-activated Receptor delta (PPARd) (AID 2283002)
Procedure, shortened: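 Measured quantity: GAL4-UAS reporter transcript induction in HepG2 after 24 h chemical dosing, with NR-Gal4 chimeras supplied by transient transfection. Detection by RT-PCR and capillary electrophoresis; upward fit against DMSO.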

[3] = target: human Retinoic Acid Receptor beta (RARb), RARB (gene 5915) (UniProt P10826); assay: ATG_RARb_TRANS: Attagene TRANS-FACTORIAL HepG2 Assay for human Retinoic Acid Receptor beta (AID 2283004)
Procedure, shortened: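 HepG2 cells transiently transfected with multiplexed GAL4-UAS reporter units expressing chimeric NR–Gal4 fusions; 24 h compound exposure. Reporter mRNA quantified by RT-PCR, 6-FAM labelling, HpaI digestion and capillary electrophoresis; gain-of-signal fitted against DMSO baseline.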

[4] = target: Peroxisome proliferator-activated receptor gamma (Homo sapiens) (UniProt P37231); assay: ATG_PPARg_TRANS: Attagene TRANS-FACTORIAL HepG2 Assay for human Peroxisome Proliferator-activated Receptor-gamma (PPARg) (AID 2283007)
Procedure, shortened: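 Human hepatoma HepG2, transient MRTU transfection, 24 h treatment. mRNA reporter signal by RT-PCR plus capillary electrophoresis, fluorescence detection; fitted for increase over DMSO negative control.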

[5] = target: Nuclear receptor subfamily 1 group I member 2 (Homo sapiens) (UniProt O75469); assay: ATG_PXR_TRANS: Attagene TRANS-FACTORIAL HepG2 Assay for human Pregnane X Receptor (PXR) (AID 2283008)
Procedure, shortened: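 Read-out is fluorescence of labelled reporter cDNA fragments separated by capillary electrophoresis after RT-PCR and HpaI digestion. Source: HepG2 cells carrying PXR-GAL4/UAS reporter constructs, treated 24 h; activity fitted upward relative to DMSO.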

[6] = target: human Retinoic Acid Receptor gamma (RARg), RARG (gene 5916) (UniProt P13631); assay: ATG_RARg_TRANS: Attagene TRANS-FACTORIAL HepG2 Assay for human Retinoic Acid Receptor gamma (RARg) (AID 2283009)
Procedure, shortened: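 HepG2 cells transiently transfected with multiplexed reporter units expressing chimeric RARg-GAL4 and GAL4-UAS-driven reporters; 24 h compound exposure. Reporter mRNA quantified by RT-PCR with fluorescent labelling and capillary electrophoresis; gain-of-signal fitted relative to DMSO baseline.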

[7] = target: human RAR-related Orphan Receptor beta (RORb), RORB (gene 6096) (UniProt Q92753); assay: ATG_RORb_TRANS: Attagene TRANS-FACTORIAL HepG2 Assay for human RAR-related Orphan Receptor beta (RORb) (AID 2283010)
Procedure, shortened: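 HepG2 cells were transiently transfected with multiplexed GAL4-UAS reporter units expressing chimeric nuclear receptor–GAL4 proteins, then dosed for 24 h. Reporter mRNA was quantified by RT-PCR with fluorescent labelling and capillary electrophoresis; gain of signal was fitted relative to DMSO.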

[8] = target: human RAR-related Orphan Receptor gamma (RORg), RORC (gene 6097) (UniProt P51449); assay: ATG_RORg_TRANS: Attagene TRANS-FACTORIAL HepG2 Assay for human RAR-related Orphan Receptor gamma (RORg) (AID 2283011)
Procedure, shortened: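 Readout: reporter transcript induction (RT-PCR, fluorescent primer extension, capillary electrophoresis) after 24 h compound exposure of transiently transfected HepG2 cells carrying a RORg-Gal4 chimera and GAL4-UAS reporters; DMSO served as baseline, with increasing signal fitted.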

[9] = target: Retinoic acid receptor RXR-alpha (Homo sapiens) (UniProt P19793); assay: ATG_RXRa_TRANS: Attagene TRANS-FACTORIAL HepG2 Assay for human Retinoid X Receptor alpha (RXRa) (AID 2283012)
Procedure, shortened: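 HepG2 cells transiently transfected with multiplexed GAL4-UAS reporter units and chimeric NR-GAL4 fusions, dosed 24 h. Reporter mRNA measured by RT-PCR, FAM labelling, HpaI digestion and capillary electrophoresis; gain-of-signal fitted relative to DMSO baseline.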

[10] = target: human Retinoid X Receptor beta (RXRb), RXRB (gene 6257) (UniProt P28702); assay: ATG_RXRb_TRANS: Attagene TRANS-FACTORIAL HepG2 Assay for human Retinoid X Receptor beta (RXRb) (AID 2283013)
Procedure, shortened: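 HepG2 cells transiently transfected with multiplexed reporter units driven by GAL4-UAS and exogenous chimeric NR-Gal4 proteins; treated 24 h. Reporter mRNA measured by RT-PCR, 6-FAM labelling and capillary electrophoresis; gain-of-signal fitted versus DMSO baseline.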

[11] = read-out: Intercellular Adhesion Molecule 1 (ICAM1), ICAM1 (gene 3383); assay: BSK_3C_ICAM1: BioMAP Diversity Plus: 3C Assay for Intercellular Adhesion Molecule 1 (ICAM1) Biomarker Activity (AID 2283003; active = hit-call score of the fitted dose curve at least 0.9, where 1 is the maximum; inactive = score below 0.9); details: primary human endothelial cells (HUVEC); actives raise or lower the signal
Procedure, shortened: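 Primary human umbilical vein endothelial cells in the BioMAP 3C system were exposed to chemicals for 24 h, then ICAM-1 was quantified by ELISA. Activity was fitted bidirectionally against the DMSO negative control baseline.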

[12] = BSK_3C_Proliferation: Cell Proliferation Assessment in the BioMAP Diversity Plus: 3C Assay (AID 2283006; active = hit-call score of the fitted dose curve at least 0.9, where 1 is the maximum; inactive = score below 0.9;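 for AC50: potency may reflect either rise or fall in cell number versus DMSO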); details: primary human endothelial cells (HUVEC)
Procedure, shortened: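 Human umbilical vein endothelial cells were grown sub-confluent and exposed to chemical for 48 h, then fixed with 10% TCA and stained with 0.1% sulforhodamine B; absorbance at 560 nm gave relative cell number, fitted bidirectionally against DMSO baseline.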

[13] = read-out: E-selectin (Homo sapiens) (UniProt P16581); assay: BSK_3C_Eselectin: BioMAP Diversity Plus: 3C Assay for Eselectin Biomarker Activity (AID 2283015; active = hit-call score of the fitted dose curve at least 0.9, where 1 is the maximum; inactive = score below 0.9); details: primary human endothelial cells (HUVEC); actives raise or lower the signal
Procedure, shortened: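 Primary human umbilical vein endothelial cells (3C system) were dosed with chemical and cell-surface E-selectin measured by ELISA 24 h later. Bidirectional curve fitting used DMSO as negative control and baseline.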

[14] = read-out: Interleukin-1 alpha (IL1a), IL1A (gene 3552); assay: BSK_BE3C_IL1a: BioMAP Diversity Plus: BE3C Assay for Interleukin-1 alpha (IL1a) Biomarker Activity (AID 2283016; active = hit-call score of the fitted dose curve at least 0.9, where 1 is the maximum; inactive = score below 0.9); details: primary human bronchial epithelial cells; actives raise or lower the signal
Procedure, shortened: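 Human primary bronchial epithelial cells (BE3C system) were dosed with compound and IL-1a measured by ELISA 24 h later. Activity was fitted bidirectionally against DMSO baseline; cytotoxicity was tracked in parallel cultures by SRB total-protein staining.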

[15] = read-out: Monocyte Chemoattractant Protein-1 (MCP1), CCL2 (gene 6347); assay: BSK_3C_MCP1: BioMAP Diversity Plus: 3C Assay for Monocyte Chemoattractant Protein-1 (MCP1) Biomarker Activity (AID 2283017; active = hit-call score of the fitted dose curve at least 0.9, where 1 is the maximum; inactive = score below 0.9); details: primary human endothelial cells (HUVEC); actives raise or lower the signal
Procedure, shortened: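 Primary human umbilical vein endothelial cells (3C system) were exposed to test chemical for 24 h, after which MCP-1 was quantified by ELISA. Activity was fitted bidirectionally against DMSO as negative control and baseline.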

[16] = read-out: Monocyte Chemoattractant Protein-1 (MCP1), CCL2 (gene 6347); assay: BSK_4H_MCP1: BioMAP Diversity Plus: 4H Assay for Monocyte Chemoattractant Protein-1 (MCP1) Biomarker Activity (AID 2283018; active = hit-call score of the fitted dose curve at least 0.9, where 1 is the maximum; inactive = score below 0.9); details: primary human endothelial cells (HUVEC); actives raise or lower the signal
Procedure, shortened: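 Human umbilical vein endothelial cells (4H system) dosed with chemical; MCP-1 measured by ELISA 24 h after dosing. Bidirectional curve fitting against DMSO negative control as baseline; parallel SRB total-protein staining tracks overt cytotoxicity.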

[17] = read-out: Human Leukocyte Antigen - DR isotype (HLADR), HLA-DRA (gene 3122); assay: BSK_3C_HLADR: BioMAP Diversity Plus: 3C Assay for Human Leukocyte Antigen - DR isotype (HLADR) Biomarker Activity (AID 2283019; active = hit-call score of the fitted dose curve at least 0.9, where 1 is the maximum; inactive = score below 0.9); details: primary human endothelial cells (HUVEC); actives raise or lower the signal
Procedure, shortened: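 Primary human umbilical vein endothelial cells (3C system) were dosed with compound and cell-surface HLA-DR was quantified by ELISA at 24 h. Activity was fitted bidirectionally against DMSO as negative control and baseline.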

[18] = read-out: Interleukin-8 (IL8), CXCL8 (gene 3576); assay: BSK_3C_IL8: BioMAP Diversity Plus: 3C Assay for Interleukin-8 (IL8) Biomarker Activity (AID 2283020; active = hit-call score of the fitted dose curve at least 0.9, where 1 is the maximum; inactive = score below 0.9); details: primary human endothelial cells (HUVEC); actives raise or lower the signal
Procedure, shortened: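 Primary human umbilical vein endothelial cells (3C system) were exposed to test chemical for 24 h, then IL-8 was quantified by ELISA. Responses were fitted bidirectionally against DMSO vehicle as baseline.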

[19] = target: human Thyroid Receptor alpha (THRa1), THRA (gene 7067) (UniProt P10827); assay: ATG_THRa1_TRANS: Attagene TRANS-FACTORIAL HepG2 Assay for human Thyroid Receptor alpha (THRa1) (AID 2283014)
Procedure, shortened: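 HepG2 cells transiently transfected with multiplexed GAL4-UAS reporter units for exogenous chimeric THRa1-Gal4; reporter mRNA measured 24 h after dosing by RT-PCR, 6-FAM labelling, HpaI digestion and capillary electrophoresis. Gain-of-signal fitted versus DMSO baseline.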

[20] = target: Retinoic acid receptor alpha (Homo sapiens) (UniProt P10276); assay: ATG_RARa_TRANS: Attagene TRANS-FACTORIAL HepG2 Assay for human Retinoic Acid Receptor alpha (RARa) (AID 2283005)
Procedure, shortened: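 HepG2 cells transiently transfected with multiple reporter units expressing chimeric RARα-GAL4 fusion, with GAL4-UAS-driven reporters. After 24 h compound exposure, reporter mRNA induction quantified by RT-PCR and capillary electrophoresis with fluorescent labeling; gain-of-signal fitted relative to DMSO control.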

Measured: AC50

Chain of human Peroxisome Proliferator-activated Receptor alpha (PPARa), PPARA (gene 5465) (Q07869 whole entry, looked up, the tested form may be a part): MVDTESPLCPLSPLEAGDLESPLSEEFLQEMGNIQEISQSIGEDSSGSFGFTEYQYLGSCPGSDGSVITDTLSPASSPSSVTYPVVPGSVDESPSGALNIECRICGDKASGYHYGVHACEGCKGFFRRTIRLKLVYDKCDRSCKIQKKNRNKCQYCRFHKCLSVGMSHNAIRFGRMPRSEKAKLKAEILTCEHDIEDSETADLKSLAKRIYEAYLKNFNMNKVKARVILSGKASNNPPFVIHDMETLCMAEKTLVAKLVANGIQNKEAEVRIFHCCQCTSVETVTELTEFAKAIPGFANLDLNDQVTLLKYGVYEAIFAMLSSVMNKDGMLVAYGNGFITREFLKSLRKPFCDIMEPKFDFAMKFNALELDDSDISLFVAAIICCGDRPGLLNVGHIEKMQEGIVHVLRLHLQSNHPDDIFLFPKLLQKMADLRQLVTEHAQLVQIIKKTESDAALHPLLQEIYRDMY
Chain of Retinoic acid receptor RXR-alpha (Homo sapiens) (P19793 whole entry, looked up, the tested form may be a part): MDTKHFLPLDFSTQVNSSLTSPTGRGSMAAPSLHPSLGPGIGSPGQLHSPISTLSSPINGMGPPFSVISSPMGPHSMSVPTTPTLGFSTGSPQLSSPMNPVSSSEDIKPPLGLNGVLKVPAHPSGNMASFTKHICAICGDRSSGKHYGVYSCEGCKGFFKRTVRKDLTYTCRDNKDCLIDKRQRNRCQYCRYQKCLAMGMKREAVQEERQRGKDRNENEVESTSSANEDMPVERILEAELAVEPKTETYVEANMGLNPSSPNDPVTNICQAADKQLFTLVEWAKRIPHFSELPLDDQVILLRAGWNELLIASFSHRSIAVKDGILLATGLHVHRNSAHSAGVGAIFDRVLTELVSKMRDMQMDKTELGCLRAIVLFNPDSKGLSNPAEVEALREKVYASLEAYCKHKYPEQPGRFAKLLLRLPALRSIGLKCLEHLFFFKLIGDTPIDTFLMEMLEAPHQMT
Chain of Nuclear receptor subfamily 1 group I member 2 (Homo sapiens) (O75469 whole entry, looked up, the tested form may be a part): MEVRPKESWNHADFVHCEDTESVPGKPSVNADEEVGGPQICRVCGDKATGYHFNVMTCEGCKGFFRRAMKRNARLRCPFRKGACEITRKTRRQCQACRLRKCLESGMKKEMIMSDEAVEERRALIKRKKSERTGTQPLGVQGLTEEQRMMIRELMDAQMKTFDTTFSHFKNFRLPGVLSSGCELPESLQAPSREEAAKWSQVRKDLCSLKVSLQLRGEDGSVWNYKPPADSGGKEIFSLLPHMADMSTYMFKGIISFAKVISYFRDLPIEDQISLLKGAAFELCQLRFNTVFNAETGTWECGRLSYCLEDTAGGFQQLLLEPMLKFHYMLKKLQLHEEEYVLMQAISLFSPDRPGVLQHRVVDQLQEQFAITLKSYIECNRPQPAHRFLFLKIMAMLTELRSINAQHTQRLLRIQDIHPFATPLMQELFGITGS
Chain of human RAR-related Orphan Receptor beta (RORb), RORB (gene 6096) (Q92753 whole entry, looked up, the tested form may be a part): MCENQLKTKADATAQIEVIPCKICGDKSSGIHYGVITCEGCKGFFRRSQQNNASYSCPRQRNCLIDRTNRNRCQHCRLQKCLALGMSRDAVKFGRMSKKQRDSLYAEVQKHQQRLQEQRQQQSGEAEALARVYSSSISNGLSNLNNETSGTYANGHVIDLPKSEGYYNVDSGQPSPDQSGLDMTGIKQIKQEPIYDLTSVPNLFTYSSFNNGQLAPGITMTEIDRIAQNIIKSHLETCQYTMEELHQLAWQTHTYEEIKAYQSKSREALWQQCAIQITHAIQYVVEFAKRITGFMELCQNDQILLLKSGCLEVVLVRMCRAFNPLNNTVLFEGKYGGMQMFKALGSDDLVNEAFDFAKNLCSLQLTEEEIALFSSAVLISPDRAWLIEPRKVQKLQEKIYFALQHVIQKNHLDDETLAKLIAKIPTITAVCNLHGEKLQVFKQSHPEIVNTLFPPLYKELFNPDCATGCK
Chain of E-selectin (Homo sapiens) (P16581 whole entry, looked up): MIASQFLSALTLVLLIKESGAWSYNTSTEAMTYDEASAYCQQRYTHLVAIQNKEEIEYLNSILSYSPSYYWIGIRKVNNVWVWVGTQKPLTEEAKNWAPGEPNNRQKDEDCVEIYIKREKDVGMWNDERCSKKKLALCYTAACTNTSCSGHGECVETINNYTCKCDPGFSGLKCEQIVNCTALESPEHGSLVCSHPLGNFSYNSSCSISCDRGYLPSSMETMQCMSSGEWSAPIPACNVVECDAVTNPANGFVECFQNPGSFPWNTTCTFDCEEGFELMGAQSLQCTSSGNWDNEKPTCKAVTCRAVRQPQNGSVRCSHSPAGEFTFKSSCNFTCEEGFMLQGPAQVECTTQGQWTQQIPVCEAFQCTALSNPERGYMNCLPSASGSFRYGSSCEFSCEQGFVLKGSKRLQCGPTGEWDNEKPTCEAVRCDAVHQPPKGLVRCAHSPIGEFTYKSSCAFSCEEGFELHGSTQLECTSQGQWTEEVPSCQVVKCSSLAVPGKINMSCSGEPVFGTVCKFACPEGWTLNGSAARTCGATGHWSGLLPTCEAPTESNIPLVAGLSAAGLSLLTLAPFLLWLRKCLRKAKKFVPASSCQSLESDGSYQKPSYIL
Chain of human Thyroid Receptor alpha (THRa1), THRA (gene 7067) (P10827 whole entry, looked up, the tested form may be a part): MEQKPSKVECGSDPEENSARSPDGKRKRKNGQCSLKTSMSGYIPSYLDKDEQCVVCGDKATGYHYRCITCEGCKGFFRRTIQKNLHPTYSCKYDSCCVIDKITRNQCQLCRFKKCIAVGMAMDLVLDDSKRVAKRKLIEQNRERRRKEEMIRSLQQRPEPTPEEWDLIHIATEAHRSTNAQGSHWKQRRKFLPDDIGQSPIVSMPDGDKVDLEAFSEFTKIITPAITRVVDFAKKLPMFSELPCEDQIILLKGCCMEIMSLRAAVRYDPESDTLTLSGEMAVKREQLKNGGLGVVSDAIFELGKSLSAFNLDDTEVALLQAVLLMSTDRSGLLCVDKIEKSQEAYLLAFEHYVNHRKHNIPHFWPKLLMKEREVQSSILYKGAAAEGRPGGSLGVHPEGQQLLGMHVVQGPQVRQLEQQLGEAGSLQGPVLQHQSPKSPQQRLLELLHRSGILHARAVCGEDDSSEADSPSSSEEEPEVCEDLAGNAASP
Chain of human Peroxisome Proliferator-activated Receptor delta (PPARd), PPARD (gene 5467) (Q03181 whole entry, looked up, the tested form may be a part): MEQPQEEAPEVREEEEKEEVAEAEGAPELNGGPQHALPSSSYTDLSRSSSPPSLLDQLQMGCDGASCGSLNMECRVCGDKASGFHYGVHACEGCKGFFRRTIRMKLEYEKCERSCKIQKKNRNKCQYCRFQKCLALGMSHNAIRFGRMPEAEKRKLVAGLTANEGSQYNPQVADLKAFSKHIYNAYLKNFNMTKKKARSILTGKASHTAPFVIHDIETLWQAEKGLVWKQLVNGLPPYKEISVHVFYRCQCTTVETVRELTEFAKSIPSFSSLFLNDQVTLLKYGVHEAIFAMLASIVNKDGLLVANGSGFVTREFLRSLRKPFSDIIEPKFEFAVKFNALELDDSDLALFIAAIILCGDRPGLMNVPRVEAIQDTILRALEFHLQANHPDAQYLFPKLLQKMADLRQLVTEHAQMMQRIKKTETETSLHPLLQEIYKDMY
Chain of Peroxisome proliferator-activated receptor gamma (Homo sapiens) (P37231 whole entry, looked up): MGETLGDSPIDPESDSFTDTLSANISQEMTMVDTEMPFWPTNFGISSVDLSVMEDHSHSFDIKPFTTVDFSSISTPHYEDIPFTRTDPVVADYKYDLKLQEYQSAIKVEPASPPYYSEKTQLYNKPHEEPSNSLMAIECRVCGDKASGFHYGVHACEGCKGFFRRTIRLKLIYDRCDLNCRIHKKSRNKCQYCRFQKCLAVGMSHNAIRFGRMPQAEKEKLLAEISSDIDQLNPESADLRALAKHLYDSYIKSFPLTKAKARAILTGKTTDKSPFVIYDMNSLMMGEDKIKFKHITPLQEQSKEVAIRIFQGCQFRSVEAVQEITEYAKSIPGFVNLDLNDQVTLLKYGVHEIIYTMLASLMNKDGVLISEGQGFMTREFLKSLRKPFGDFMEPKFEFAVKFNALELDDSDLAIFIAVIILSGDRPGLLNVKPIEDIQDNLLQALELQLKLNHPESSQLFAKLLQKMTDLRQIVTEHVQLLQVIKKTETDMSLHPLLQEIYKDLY
Chain of human Retinoic Acid Receptor gamma (RARg), RARG (gene 5916) (P13631 whole entry, looked up, the tested form may be a part): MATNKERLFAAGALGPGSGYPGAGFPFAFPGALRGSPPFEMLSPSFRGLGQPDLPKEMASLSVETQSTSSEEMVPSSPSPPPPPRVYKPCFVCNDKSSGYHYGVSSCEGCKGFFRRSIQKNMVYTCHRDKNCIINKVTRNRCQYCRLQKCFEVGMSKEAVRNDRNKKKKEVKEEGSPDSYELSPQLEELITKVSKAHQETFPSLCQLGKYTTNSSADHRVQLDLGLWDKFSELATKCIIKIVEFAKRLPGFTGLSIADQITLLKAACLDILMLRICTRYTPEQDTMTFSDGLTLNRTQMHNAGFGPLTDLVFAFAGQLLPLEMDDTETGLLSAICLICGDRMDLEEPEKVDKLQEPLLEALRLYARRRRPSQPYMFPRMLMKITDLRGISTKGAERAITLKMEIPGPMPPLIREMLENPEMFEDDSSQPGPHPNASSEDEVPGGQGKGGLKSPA
Chain of human RAR-related Orphan Receptor gamma (RORg), RORC (gene 6097) (P51449 whole entry, looked up, the tested form may be a part): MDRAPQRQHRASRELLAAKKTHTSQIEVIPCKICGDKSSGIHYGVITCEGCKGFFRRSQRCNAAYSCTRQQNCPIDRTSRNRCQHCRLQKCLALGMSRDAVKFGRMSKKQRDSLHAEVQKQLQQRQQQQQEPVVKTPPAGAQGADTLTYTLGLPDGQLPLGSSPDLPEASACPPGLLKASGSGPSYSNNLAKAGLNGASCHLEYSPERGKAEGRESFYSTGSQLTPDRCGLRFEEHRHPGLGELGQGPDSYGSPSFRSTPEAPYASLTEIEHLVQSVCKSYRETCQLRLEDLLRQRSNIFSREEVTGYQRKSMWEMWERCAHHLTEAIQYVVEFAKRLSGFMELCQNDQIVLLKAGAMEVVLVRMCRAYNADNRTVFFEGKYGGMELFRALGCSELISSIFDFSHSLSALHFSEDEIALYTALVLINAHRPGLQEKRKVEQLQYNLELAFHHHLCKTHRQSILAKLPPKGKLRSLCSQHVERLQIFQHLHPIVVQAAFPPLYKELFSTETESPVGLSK

CCCCCOC(=O)CCC
inactive: [1] | [2] | [3] | [4] | [5] | [6] | [7] | [8] | [9] | [10]

O=C(Cl)c1cccc(C(=O)Cl)c1
inactive: [1]

Nc1cc([N+](=O)[O-])ccc1O
not listed: [3] | [6] | [8] | [9] | [19] | [20]
inactive: all other assays above

c1ccc2c(c1)c1cccc3ccc4cccc2c4c31
active: [10] 10.2 µM | [17] 0.206 µM
not listed: [3] | [4] | [6] | [7] | [9] | [20]
inactive: all other assays above

C=CC(=O)OCC(O)COc1ccccc1 (stereo not given)
inactive: [2] | [8] | [10] | [19]
active: [1] 17.3 µM | [4] 3.66 µM | [5] 61 µM

CC1CCC(C(C)CS)CC1S (stereo not given)
active: [1] 53.7 µM | [11] 27.4 µM | [12] 25.7 µM | [4] 41 µM | [5] 2.84 µM | [10] 59.9 µM | [13] 30.6 µM | [14] 20 µM | [15] 20 µM | [16] 20 µM | [17] 35.1 µM
inactive: [2] | [6] | [18]

CCCCCCCCCCCCCOS(=O)(=O)O
active: [1] 3.35 µM | [4] 12 µM | [10] 12.9 µM
inactive: [2] | [5] | [8]

O=C1CCCCCCCCCCOCCCCO1
active: [1] 40 µM | [4] 59.3 µM
inactive: [2] | [20] | [5] | [6] | [7] | [9] | [10] | [19]

O=C[C@H](O)[C@H](O)[C@H](O)CO
inactive: [1] | [2] | [3] | [20] | [4] | [6] | [8]

OC1C(O)C(O)C(O)C(O)C1O (stereo not given)
inactive: [1] | [2] | [4] | [5] | [8] | [10] | [19]

O=C1CCCCCCCCCCCCCCO1
active: [1] 100 µM | [2] 179 µM | [11] 28.6 µM | [12] 20 µM | [5] 48.3 µM | [10] 100 µM | [13] 20 µM | [14] 20 µM | [15] 26.5 µM | [16] 25.4 µM | [17] 20 µM | [18] 33.6 µM
inactive: [7] | [8] | [9]

— PubChem BioAssay (EPA / NIEHS)
